Assay outcomes as filed in PubChem.
FECH inh = inhibitors of human ferrochelatase | P22830 | purified FECH, Ni-mesoporphyrin absorbance 550 nm | calls only at 10 µM (by protocol) | 3.3% of 20,000 active | AID 1671448;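 active = enzyme reaction rate more than 3 SD below the solvent-only control wells on the same plate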;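 note: lower slope than DMSO wells means FECH inhibition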
Target sequence (P22830 whole entry, looked up): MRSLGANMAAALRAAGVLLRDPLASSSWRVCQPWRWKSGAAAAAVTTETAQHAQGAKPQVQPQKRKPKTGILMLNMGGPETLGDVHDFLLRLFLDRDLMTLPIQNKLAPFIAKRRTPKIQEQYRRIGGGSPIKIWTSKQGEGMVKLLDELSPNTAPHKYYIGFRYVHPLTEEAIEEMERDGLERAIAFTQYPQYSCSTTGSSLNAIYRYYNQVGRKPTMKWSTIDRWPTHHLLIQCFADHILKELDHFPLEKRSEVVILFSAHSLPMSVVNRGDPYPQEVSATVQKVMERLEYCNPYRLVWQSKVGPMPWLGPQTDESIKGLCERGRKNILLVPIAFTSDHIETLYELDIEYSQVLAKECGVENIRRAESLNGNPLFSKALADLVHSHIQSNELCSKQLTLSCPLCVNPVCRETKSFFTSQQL
An asterisk follows results filed as active; i = inactive; + = active, no number. This is one part of a sample in which hits are shown more often than they occur.

SMILES | FECH inh
COc1ccc(N2C(=O)N(Cc3ccc(C(C)(C)C)cc3)c3ccccc3S2(=O)=O)cc1OC | i
Cc1cccc(NCc2cc(=O)n3[nH]c(-c4ccccc4C)nc3n2)c1 | +
CCN(CC)c1ncc(NS(=O)(=O)c2ccc(OC)cc2)cc1C(=O)O | i
CCCc1nc(C)cc(N2CCc3nc[nH]c3C2)n1 | i
CCOc1ccc(Nc2nc(NCCOC)nc3c2cnn3-c2ccccc2)cc1 | i
CCN1CCN(C(=O)c2ccc3oc(=O)n(Cc4ccc(C)cc4)c3c2)CC1 | i
COc1cc(NC(=O)CN2CCCN(Cc3ccc(Cl)cc3)S2(=O)=O)cc(OC)c1 | i
CC(=O)NCCc1cn(-c2cccc(OC(C)C)c2)cn1 | +
CC(C)c1nccn1Cc1cc(C(=O)NCC2CCCO2)n[nH]1 (centres undefined) | i
CC(CC(F)(F)F)NCc1cnn(-c2cccc(F)c2)c1 (centres undefined) | i
Cc1ccccc1-c1nc2nc(CNc3cccc(C(F)(F)F)c3)cc(=O)n2[nH]1 | i
Cc1ccccc1-c1nc2nc(CNc3ccccc3)cc(=O)n2[nH]1 | +
O=C(CCC(=O)N1CCc2cc(S(=O)(=O)N3CCCCC3)ccc21)N1CCCCCC1 | i
COc1ccccc1CNC(=O)c1[nH]cnc1C(=O)NC1CCc2ccccc21 (centres undefined) | +
CCOc1ccccc1CN(C(=O)c1cn(CC)c2nc(C)ccc2c1=O)C1CC1 | i
CCCc1cc(C(=O)N2CCCC(C(=O)NCCCO)C2)n[nH]1 (centres undefined) | i
Cc1c(CN2Cc3ncccc3C2=O)oc2ccccc12 | i
COc1cccc(-n2cc(CNC3CCN(C(=O)C(C)C)CC3)cn2)c1 | i
c1coc(-c2noc(CNCC3OCCc4ccccc43)n2)c1 (centres undefined) | i
O=S(=O)(NCc1ccccc1)Nc1ccc(-c2cn[nH]c2)cc1 | i
Cc1nc2c(s1)CCCC2n1cnc(-c2ccccc2)c1-c1nc[nH]c1C (centres undefined) | i
Cc1ccc(CN2CC(=O)N(Cc3ccccc3)c3ccccc3S2(=O)=O)cc1 | i
C=Cc1ccc(Cn2c(=O)c3cnc(-c4ccc(OC)cc4)nc3n(CC)c2=O)cc1 | i
COc1ccc(CNC(=O)N2CCN(c3cc(-c4cccc(C)c4)ncn3)CC2)cc1 | i
O=C(CN1CCCN(Cc2ccc(Cl)cc2)S1(=O)=O)Nc1ccc(F)cc1 | i
SMILES | FECH inh
CCCN(CCC)c1ncc(NS(=O)(=O)c2cc(C)cc(C)c2)cc1C(=O)O | +
Cc1cccc(N(Cc2nc3nc(C)cc(C)n3n2)C(=O)c2ccccc2C)c1 | +
CCCc1c(C)nc2ncnn2c1Sc1ccc(NC(=O)c2ccccc2C)cc1 | +
COc1c(F)cccc1C(=O)Nc1cccc(C(=O)NC(C)(C)C)c1C | i
COc1ccccc1-c1cc(CNC(=O)c2cc(C)nc(C)n2)on1 | i
COCCCNC(=O)c1ccc(Cn2c(=O)c3cc(OC)c(OC)cc3n(CC(N)=O)c2=O)cc1 | i
O=C1O[C@@H]2CN(Cc3cccnc3)C[C@@H]2N1CCCN1CCOCC1 | i
COc1ccc(NC(=O)CN(C)S(=O)(=O)c2ccc(C(=O)N3CCOCC3)s2)cc1 | +
CC1CCCN(c2nc(Nc3ccc(Cl)cc3)c3cnn(-c4ccccc4)c3n2)C1 (centres undefined) | i
CCN(CC)S(=O)(=O)c1cc(N2C(=O)CCS2(=O)=O)ccc1C | i
CCc1nc(C)sc1CNC(=O)c1sccc1NC(C)=O | i
CN(CCCNC(=O)c1cccn1-c1nnc(N2CCCCC2)s1)C1CCCCC1 | i
Cc1ccc(-c2cc(O)c3c(c2)CN(C(=O)c2ccnc(N)c2)CCO3)s1 | i
COCCNC(=O)C1(C)Cn2c(cc3ccsc32)C(=O)N1Cc1ccco1 (centres undefined) | i
Cc1ccc(C)c(NS(=O)(=O)c2cc(N3C(=O)CCS3(=O)=O)ccc2C)c1 | i
CCOc1ccccc1-c1ccc(C(=O)Nc2cccnc2)o1 | i
CC(=O)c1cccc(-c2ccnc3[nH]ccc23)c1 | +
Cc1ccc(-n2c(CN3CCN(S(=O)(=O)c4ccc(F)cc4)CC3)nc3cccnc32)cc1 | i
COc1ncccc1-c1ccc(C(=O)Nc2cccnc2)o1 | i
CO[C@H]1COC[C@@H]1NCC(=O)Nc1cccc(F)c1C | i
CC(C)Nc1ccnc(NCc2cccnc2Oc2ccc(F)cc2F)n1 | i
CC(C)(C)c1ccc(-c2nc3nc(CN4CCCCC4)cc(=O)n3[nH]2)cc1 | i
CN1C(=O)c2ccccc2Sc2cc(-c3noc(CNC(=O)c4ccccc4)n3)ccc21 | +
CCCc1cc(Sc2ccc(NC(=O)Nc3ccc(F)cc3F)cc2)n2ncnc2n1 | i
Cc1ncc2c(=O)n(CCCN(C)C)c(=O)n(C)c2n1 | i
SMILES | FECH inh
Cc1ccc(C2=CC(c3ccc(F)cc3)n3nc(NC(=O)c4ccccc4)nc3N2)cc1 (centres undefined) | i
COc1cc(NC(=O)c2ccc(CN3C(=O)CCn4nc(-c5ccccc5)cc43)cc2)cc(OC)c1 | i
CCCSCCNC1CCNCC1 | i
Cc1ccccc1-c1nc2nc(CNc3ccc(Cl)cc3)cc(=O)n2[nH]1 | +
CCN1C(SCC(=O)N2CCCC2)=NS(=O)(=O)c2ccccc21 | +
CCn1c(CNS(=O)(=O)c2ccc(CC(C)C)cc2)nc2cccnc21 | i
CCc1ccccc1NC(=O)CN1CCN(Cc2ccccc2C)S1(=O)=O | i
CCOCCCNc1nc(Nc2cccc(F)c2)c2cnn(-c3ccccc3)c2n1 | i
CCCc1c(C)nc2nc(-c3ccco3)[nH]n2c1=O | i
COc1ccc(NC(=O)CN2CCCN(Cc3ccc(C)cc3)S2(=O)=O)c(OC)c1 | i
Cc1cccc(N(CC(=O)N(C)Cc2n[nH]c3c2CCCCC3)S(C)(=O)=O)c1 | i
Cc1ccc(-c2ccnc(NCC(C)N3CCN(C)CC3)n2)c(C)n1 (centres undefined) | i
CN1CCCC(c2n[nH]c(=O)n2CCc2ccccc2)C1 (centres undefined) | i
CCc1cccc(C)c1NC(=O)CN1CCN(Cc2ccccc2C)S1(=O)=O | i
O=S(=O)(c1ccc(Cl)s1)N1CCN(Cc2nc3cccnc3n2-c2cccc(F)c2)CC1 | i
Cc1ccc(C)c(OCCN(C)C(=O)c2ccc3c(c2)OCC(=O)N3)c1 | i
Cc1ccc(C2=CC(c3ccc(Cl)cc3)n3nc(NC(=O)c4ccccc4F)nc3N2)cc1 (centres undefined) | i
COc1ccc(N2C(=O)CCS2(=O)=O)cc1S(=O)(=O)Nc1cc(C)ccc1C | i
COc1cccc(Cn2c(CNC(=O)c3cccc(OC)c3)nc3cccnc32)c1 | i
CCc1nc2nc(C)cc(N3CCN(Cc4ccc5c(c4)OCO5)CC3)n2n1 | i
CN1CC(=O)N(CC(=O)Nc2ccc3c(c2)OCO3)c2ccccc2C1=O | +
O=C(c1cc2n(n1)CCCN(C1CCOCC1)C2)N1CCCC1 | i
CCc1c(C)nc2ncnn2c1Sc1ccc(NC(=O)Nc2ccsc2C(=O)OC)cc1 | +
CC/C=C\CCCN1CCC2(CC1)CNC(=O)C2 | i
